Measured values from PubChem BioAssay (NCATS).
Values without a mark were called inactive. The rule behind the calls is not given here.
Potency is the fitted concentration of half-maximal effect.

These compounds were tested on HIV-1 nucleocapsid protein NCp7 (binding to TG oligonucleotide) (assay: HIV Nucleocapsid (AID 346;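 note: potency is for inhibitors that block NC binding and lower polarization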)). Details: HIV-1 NC / fluorescein-TGTGTGTG probe, fluorescence polarization.
In short: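 Fluorescence polarization binding of 100 nM HIV-1 NC to 10 nM fluorescein-labelled TG4xF oligonucleotide. Buffer was Hepes pH 7.5 with 250mM NaCl, 1uM ZnCl2, TCEP and 2-mercaptoethanol. Compounds were incubated 1 hr at room temperature before the read.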
In the case of `COc1ccc(-n2c(=O)c(CCc3ccccc3)nc3cnc(N4CCN(C)CC4)nc32)cc1`, the Potency is reported as > 20 µM.
`c1ccc(CNc2ccnc(-c3ccc4c(c3)OCO4)n2)cc1` was tested, and the Potency was > 20 µM.
`O=C(c1cc(C(F)(F)F)cc(C(F)(F)F)c1)N1CCC[C@@]2(CCN(Cc3ccccc3)C2)C1` was tested, and the Potency was > 4 µM.
In the case of `O=S(=O)(c1ccccc1)N1CCC2(CCN(Cc3ccncc3)CC2)CC1`, the Potency is reported as > 20 µM.
With `COc1ccc2[nH]cc(CCNc3cc(-c4ccccc4CN(C)C)ncn3)c2c1` the Potency was > 20 µM.
`Cc1noc(C)c1-c1nc(NC2CC2)c2ccccc2n1` was tested, and the Potency was > 20 µM.
In the case of `c1cncc(-c2nc(NCCN3CCOCC3)c3ccccc3n2)c1`, the Potency is reported as > 20 µM.
`CN(C)Cc1ccccc1-c1nc(NCc2ccccc2)c2ccccc2n1` was tested, and the Potency was > 20 µM.
`O=C(c1csnn1)N1CCC[C@@]2(CCN(Cc3nccs3)C2)C1` was tested, and the Potency was > 20 µM.
In the case of `CS(=O)(=O)N1CCC2(CC1)CN(c1ncccn1)C2`, the Potency is reported as > 20 µM.
With `Cc1cccc(CNc2cc(-c3ccccc3CN(C)C)ncn2)c1` the Potency was > 20 µM.
With `CC(=O)NCCNc1nc(-c2cccc(NS(C)(=O)=O)c2)nc2ccccc12` the Potency was > 20 µM.
With `O=c1cnc2cnc(N3CCOCC3)nc2n1C[C@H]1CCCO1` the Potency was > 20 µM.
For `COc1ccc(-c2nc3cnc(OC)nc3n(-c3ccccc3)c2=O)cc1`, the Potency was > 20 µM.
With `O=C(c1ccncc1)N1CCC2(CCCN(c3ccc(-c4ccccc4)cc3)C2)CC1` the Potency was > 20 µM.
`CC(=O)NCCNc1ncnc2ccc(-c3c(C)noc3C)cc12` was tested, and the Potency was > 20 µM.
For `COc1ccccc1CNc1ccnc(-c2ccc(N(C)C)cc2)n1`, the Potency was > 20 µM.
In the case of `COc1ccccc1-c1nc(NCc2cccnc2)c2ccccc2n1`, the Potency is reported as > 20 µM.
`CCNc1ncc2nc(-c3cc(F)cc(F)c3)c(=O)n(CCOC)c2n1` was tested, and the Potency was > 20 µM.
For `Cc1noc(C)c1-c1cc(NC2CC2)ncn1`, the Potency was > 20 µM.
For `c1cncc(-c2cncnc2NC2CCNCC2)c1`, the Potency was > 20 µM.
In the case of `CN1CCN(c2ncc3nc(-c4cn(C)c5ccccc45)c(=O)n(Cc4cccs4)c3n2)CC1`, the Potency is reported as > 20 µM.
`COc1cccc(-c2ccc3ncnc(NCc4cnc(C)cn4)c3c2)c1` was tested, and the Potency was > 20 µM.
In the case of `O=C(c1ccco1)N1CCC2(CCCN(c3ccccn3)C2)CC1`, the Potency is reported as > 20 µM.
With `COc1cccc(Nc2ncc3nc(-c4ccccc4)c(=O)n(C4CC4)c3n2)c1` the Potency was > 20 µM.
With `CN(C)c1ccc(-c2ccc3ncnc(N(C)C)c3c2)cc1` the Potency was > 20 µM.
In the case of `Cc1ccccc1-c1nc(NC2CC2)c2ccccc2n1`, the Potency is reported as > 20 µM.
In the case of `O=C(Oc1ccccc1)N1CCC2(CCCN(c3cccc(-c4ccccc4)c3)C2)CC1`, the Potency is reported as > 20 µM.
For `CN(C)C(=O)c1ccc(-c2nc(N3CCOCC3)c3ccccc3n2)cc1`, the Potency was > 20 µM.
With `COc1ccccc1-c1cncnc1NCc1cccc(C)c1` the Potency was > 20 µM.
With `COc1ccc(Oc2ncc3nc(-c4ccccc4)c(=O)n(C4CC4)c3n2)cc1` the Potency was > 20 µM.
For `COc1ccc(NC(=O)N2CCCC3(CCN(C(=O)c4cc(C(F)(F)F)cc(C(F)(F)F)c4)CC3)C2)cc1`, the Potency was > 20 µM.
`COc1ccc(-n2c(=O)c(C)nc3cnc(N4CCOCC4)nc32)cc1` was tested, and the Potency was > 20 µM.
For `CN(C)c1ncc2nc(-c3ccccc3)c(=O)n(CCC#N)c2n1`, the Potency was > 20 µM.
With `O=c1c(-c2ccccc2)nc2cnc(N3CCNCC3)nc2n1Cc1ccc(F)cc1` the Potency was > 20 µM.
For `COc1ccccc1CN1CCC2(CC1)CCN(C(=O)c1cccc(F)c1)CC2`, the Potency was > 20 µM.
`Cc1noc(C)c1C(=O)N1CCC2(CCCN(c3ncccn3)C2)CC1` was tested, and the Potency was > 20 µM.
`COc1ccc2[nH]cc(CCNc3ccnc(-c4cccnc4)n3)c2c1` was tested, and the Potency was > 20 µM.
`Cc1nc2cncnc2n(Cc2ccccc2)c1=O` was tested, and the Potency was > 20 µM.
For `Cc1nc2cnc(N3CCN(C)CC3)nc2n(C[C@H]2CCCO2)c1=O`, the Potency was > 20 µM.
